Assay results published in PubChem BioAssay AID602144 (Vanderbilt Specialized Chemistry Center, 2011).
Activity calls are given as the source filed them. No stated cut-off is given here; in the data, active means remaining activity below about 50%; inactive means the rest.

biological target: Phospholipase D1 (Homo sapiens) (UniProt Q13393); assay: cellular phospholipase D1 activity inhibition – Calu-1 cells, single concentration (AID 602144); conditions: cellular PLD1 activity, hits give low values;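 further: tested at 200 nM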
Sequence (Q13393 whole entry, looked up): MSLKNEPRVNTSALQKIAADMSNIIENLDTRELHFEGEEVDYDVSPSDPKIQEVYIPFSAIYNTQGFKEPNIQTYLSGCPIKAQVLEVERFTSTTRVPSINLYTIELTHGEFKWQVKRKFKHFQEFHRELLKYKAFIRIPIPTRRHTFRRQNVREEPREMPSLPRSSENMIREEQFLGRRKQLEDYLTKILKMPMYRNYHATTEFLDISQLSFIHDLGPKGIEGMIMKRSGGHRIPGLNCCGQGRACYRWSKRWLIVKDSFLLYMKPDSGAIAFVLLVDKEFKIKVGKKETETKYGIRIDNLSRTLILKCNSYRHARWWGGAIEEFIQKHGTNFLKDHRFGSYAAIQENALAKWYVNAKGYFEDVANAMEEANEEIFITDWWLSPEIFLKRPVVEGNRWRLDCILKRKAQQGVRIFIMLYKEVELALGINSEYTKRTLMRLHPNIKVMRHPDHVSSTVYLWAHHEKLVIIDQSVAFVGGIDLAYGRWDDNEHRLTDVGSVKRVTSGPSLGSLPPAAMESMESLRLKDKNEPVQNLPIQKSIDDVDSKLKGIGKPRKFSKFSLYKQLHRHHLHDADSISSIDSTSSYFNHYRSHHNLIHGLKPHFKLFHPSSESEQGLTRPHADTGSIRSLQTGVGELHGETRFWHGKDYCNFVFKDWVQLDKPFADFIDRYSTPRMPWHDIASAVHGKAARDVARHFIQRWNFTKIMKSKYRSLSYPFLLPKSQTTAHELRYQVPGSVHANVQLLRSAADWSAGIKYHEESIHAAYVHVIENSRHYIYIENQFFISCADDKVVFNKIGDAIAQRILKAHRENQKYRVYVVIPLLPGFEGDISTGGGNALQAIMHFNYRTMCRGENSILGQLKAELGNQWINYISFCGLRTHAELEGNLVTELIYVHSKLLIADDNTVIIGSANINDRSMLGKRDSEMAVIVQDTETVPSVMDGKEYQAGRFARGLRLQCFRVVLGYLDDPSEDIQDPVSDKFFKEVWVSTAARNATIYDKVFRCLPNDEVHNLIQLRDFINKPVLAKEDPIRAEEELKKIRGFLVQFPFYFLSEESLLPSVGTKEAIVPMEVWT
Sequence (Q13393 whole entry, looked up): as above

Compound	remaining activity
COc1cccc(N2CCN(CCNC(=O)c3ccc4ccccc4c3)CC2)c1	77.7% (inactive)
O=C(NCCN1CCN(c2ccncc2)CC1)c1ccc(F)cc1	126% (inactive)
CN1CCC2(CCN(CCNC(=O)[C@H]3C[C@@H]3c3ccccc3)CC2)C1=O	107% (inactive)
Cc1cccc(C(=O)NCCN2CCC(n3c(=O)[nH]c4ccccc43)CC2)n1	26.7% (active)
O=C(c1ccc(Cl)cc1)N1CCC(n2c(=O)[nH]c3cc(Cl)ccc32)CC1	79.2% (inactive)
O=C(NCCN1CCC(n2c(=O)[nH]c3ccccc32)CC1)c1ccc2c(c1)CCCC2	83.6% (inactive)
NCCN1CCC(n2c(=O)[nH]c3cc(Cl)ccc32)CC1 (tested in a mixture with another compound)	62.4% (inactive)
C[C@@H](CN1CCC2(C=Cc3ccccc32)CC1)NC(=O)[C@H]1C[C@@H]1c1ccccc1	126% (inactive)
Cc1ccc(C(=O)NCCN2CCN(c3ncccn3)CC2)cc1	84.2% (inactive)
C[C@@H](CN1CCC2(CCc3ccccc32)CC1)NC(=O)c1ccc2ccccc2c1	91.4% (inactive)
C[C@@H](CN1CCC(n2c(=O)[nH]c3cc(I)ccc32)CC1)NC(=O)c1ccc2ccccc2c1	20.1% (active)
CS(=O)(=O)NCCN1CCC(n2c(=O)[nH]c3ccccc32)CC1	88% (inactive)
O=C(NCCN1CCC2(CC1)CNc1ccccc12)C1CC1c1ccccc1 (stereo not given)	113% (inactive)
O=C(NCCN1CCC(C(=O)NCc2ccc(Cl)cc2)CC1)c1ccc2ccccc2c1	99.2% (inactive)
CN(C)c1cccc2c(S(=O)(=O)NCCN3CCC(n4c(=O)[nH]c5ccccc54)CC3)cccc12	127% (inactive)
CCOC(=O)CNC(=O)NCCN1CCC(n2c(=O)[nH]c3ccccc32)CC1	136% (inactive)
COc1cccc(N2CCN(CCNC(=O)c3ccc(C(F)(F)F)cc3)CC2)c1	102% (inactive)
O=c1[nH]c2ccccc2n1C1CCN(CCNS(=O)(=O)c2ccc(OC(F)(F)F)cc2)CC1	117% (inactive)
C[C@@H](CN1CCC(n2c(=O)[nH]c3ccccc32)CC1)NC(=O)CSc1ccccc1	48.1% (active)
C[C@@H](CN1CCC(n2c(=O)[nH]c3ccccc32)CC1)NC(=O)c1ccc(F)c(F)c1	21.3% (active)

Compound	remaining activity
O=C(c1ccc2ccccc2c1)N1CCC(n2c(=O)[nH]c3cc(Cl)ccc32)CC1	77.3% (inactive)
O=C(NCCN1CCC(n2c(=O)[nH]c3ccccc32)CC1)Nc1cccc(F)c1	20.1% (active)
O=C(NCCN1CCC2(CC1)CCN(c1ccccc1)C2=O)c1cnc2ccccc2c1	109% (inactive)
C[C@@H](CN1CC=C(n2c(=O)[nH]c3ccccc32)CC1)NC(=O)c1ccc2ccccc2c1	0.0151% (active)
O=C(NCCN1CCC(n2c(=O)[nH]c3ccccc32)CC1)c1cccc(F)n1	34% (active)
C[C@H](CN1CCC(n2c(=O)[nH]c3cc(Cl)ccc32)CC1)NC(=O)c1cc2ccccc2[nH]1	0.888% (active)
O=C(NCCN1CCC(c2nc3ccccc3[nH]2)CC1)c1cnc2ccccc2c1	123% (inactive)
O=C(NCCN1CCC(n2c(=O)[nH]c3ccccc32)CC1)Nc1ccccc1F	102% (inactive)
COc1ccccc1NC(=S)NCCN1CCC(n2c(=O)[nH]c3ccccc32)CC1	152% (inactive)
COc1cc(C(=O)NCCN2CCN(c3ccncc3)CC2)ccc1N	90.7% (inactive)
C[C@H](CN1CCC2(CC1)CNCc1ccccc12)NC(=O)c1cnc2ccccc2c1	69% (inactive)
NC1(CN2CCC(n3c(=O)[nH]c4ccccc43)CC2)CCCC1 (tested in a mixture with another compound)	86.8% (inactive)
CC1(C)[C@@H]2CC[C@@]1(CS(=O)(=O)NCCN1CCC(n3c(=O)[nH]c4ccccc43)CC1)C(=O)C2	103% (inactive)
C[C@@H](CN1CCC2(C=Cc3ccccc32)CC1)NC(=O)c1cnc2ccccc2c1	137% (inactive)
O=C(NCCN1CCN(c2ccncc2)CC1)c1ccc(Cl)cc1	121% (inactive)
O=C1c2ccccc2C(=O)N1CCCNCc1ccccn1	175% (inactive)
O=C(NCCN1CCC(n2c(=O)[nH]c3ccccc32)CC1)C1C=Cc2ccccc2C1 (stereo not given)	33% (active)
C[C@@H](CN1CCC(n2nnc3cc(C(F)(F)F)ccc32)CC1)NC(=O)c1cnc2ccccc2c1	101% (inactive)
Cn1c(=O)n(C2CCN(CCNC(=O)[C@H]3C[C@@H]3c3ccccc3)CC2)c2ccccc21	76.2% (inactive)
O=C1c2ccccc2C(=O)N1CCCN1CCC(c2nc3ccccc3[nH]2)CC1	95.3% (inactive)
